Measured values: PubChem BioAssay AID1159580 (chemical genetic matrix, 2015)
Among all 5,500 compounds or so, about 2,000 (36%) were called active. About 18% were inconclusive and are not listed. Rule as the data show it: active = normalized growth mostly below about 0.91 (no sharp cut-off); inconclusive = no clear call, values can overlap the other calls; inactive = mostly above about 0.92. Some of the results follow.

Test: chemical genetic growth profiling, strain panel (AID 1159580);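 also: tested at 20 µM; growth read once vehicle control cultures reached saturation at 30 °C; 1 = growth at the plate median or of vehicle wells; lower values mean less growth of the strain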
Details: growth OD
[1] = S. cerevisiae deletion strains, locus YBR021W, strain FUR4, active compounds read low
[2] = S. cerevisiae deletion strains, locus YBR229C, strain ROT2, active compounds read low
[3] = S. cerevisiae deletion strains, locus YCL029C, strain bik1, active compounds read low
[4] = S. cerevisiae deletion strains, locus YDL035C, strain GPR1, active compounds read low
[5] = S. cerevisiae deletion strains, locus YDL074C, strain BRE1, active compounds read low
[6] = S. cerevisiae deletion strains, locus YDL101C, strain DUN1, active compounds read low
[7] = S. cerevisiae deletion strains, locus YDL185W, strain tfp1, active compounds read low
[8] = S. cerevisiae deletion strains, locus YDL192W, strain arf1, active compounds read low
[9] = S. cerevisiae deletion strains, locus YDR101C, strain arx1, active compounds read low
[10] = S. cerevisiae deletion strains, locus YDR162C, strain NBP2, active compounds read low
[11] = S. cerevisiae deletion strains, locus YDR318W, strain mcm21, active compounds read low
[12] = S. cerevisiae deletion strains, locus YDR388W, active compounds read low
[13] = S. cerevisiae deletion strains, locus YDR502C, strain sam2, active compounds read low
[14] = S. cerevisiae deletion strains, locus YEL061C, strain CIN8, active compounds read low
[15] = S. cerevisiae deletion strains, locus YER110C, active compounds read low
[16] = S. cerevisiae deletion strains, locus YER155C, strain BEM2, active compounds read low
[17] = S. cerevisiae deletion strains, locus YER167W, strain BCK2, active compounds read low
[18] = S. cerevisiae deletion strains, locus YGL078C, strain dbp3, active compounds read low
[19] = S. cerevisiae deletion strains, locus YGL086W, strain mad1, active compounds read low
[20] = S. cerevisiae deletion strains, locus YGL248W, strain PDE1, active compounds read low
[21] = S. cerevisiae deletion strains, locus YGR135W, strain pre9, active compounds read low
[22] = S. cerevisiae deletion strains, locus YGR229C, strain SMI1, active compounds read low
[23] = S. cerevisiae deletion strains, locus YGR252W, strain gcn5, active compounds read low
[24] = S. cerevisiae deletion strains, locus YHR030C, strain SLT2, active compounds read low
[25] = S. cerevisiae deletion strains, locus YHR079C, strain IRE1 (second series), active compounds read low
[26] = S. cerevisiae deletion strains, locus YHR094C, strain hxt1, active compounds read low
[27] = S. cerevisiae deletion strains, locus YHR129C, strain ARP1, active compounds read low
[28] = S. cerevisiae deletion strains, locus YHR200W, strain rpn10, active compounds read low
[29] = S. cerevisiae deletion strains, locus YIL066C, strain RNR3, active compounds read low
[30] = S. cerevisiae deletion strains, locus YIL073C, strain SPO22, active compounds read low
[31] = S. cerevisiae deletion strains, locus YIL125W, strain kgd1, active compounds read low
[32] = S. cerevisiae deletion strains, locus YIR030C, strain dcg1, active compounds read low
[33] = S. cerevisiae deletion strains, locus YJL095W, strain BCK1, active compounds read low
[34] = S. cerevisiae deletion strains, locus YJL134W, strain LCB3, active compounds read low
[35] = S. cerevisiae deletion strains, locus YJL168C, strain set2, active compounds read low
[36] = S. cerevisiae deletion strains, locus YJL187C, strain SWE1 (second series), active compounds read low
[37] = S. cerevisiae deletion strains, locus YJR043C, strain POL32, active compounds read low
[38] = S. cerevisiae deletion strains, locus YKL009W, strain mrt4, active compounds read low
[39] = S. cerevisiae deletion strains, locus YKL085W, strain MDH1 (second series), active compounds read low
[40] = S. cerevisiae deletion strains, locus YKL085W, strain MDH1, active compounds read low
[41] = S. cerevisiae deletion strains, locus YKR001C, strain vps1, active compounds read low
[42] = S. cerevisiae deletion strains, locus YLR039C, strain RIC1, active compounds read low
[43] = S. cerevisiae deletion strains, locus YLR058C, strain SHM2, active compounds read low
[44] = S. cerevisiae deletion strains, locus YLR102C, strain apc9, active compounds read low
[45] = S. cerevisiae deletion strains, locus YLR262C, strain YPT6, active compounds read low
[46] = S. cerevisiae deletion strains, locus YLR268W, strain sec22, active compounds read low
[47] = S. cerevisiae deletion strains, locus YLR330W, strain CHS5, active compounds read low
[48] = S. cerevisiae deletion strains, locus YLR342W, strain FKS1 (second series), active compounds read low
[49] = S. cerevisiae deletion strains, locus YLR371W, strain rom2, active compounds read low
[50] = S. cerevisiae deletion strains, locus YLR418C, strain cdc73, active compounds read low
[51] = S. cerevisiae deletion strains, locus YML016C, strain PPZ1, active compounds read low
[52] = S. cerevisiae deletion strains, locus YML032C, strain rad52, active compounds read low
[53] = S. cerevisiae deletion strains, locus YML124C, strain tub3, active compounds read low
[54] = S. cerevisiae deletion strains, locus YMR078C, strain ctf18, active compounds read low
[55] = S. cerevisiae deletion strains, locus YMR223W, strain ubp8, active compounds read low
[56] = S. cerevisiae deletion strains, locus YMR307W, strain GAS1, active compounds read low
[57] = S. cerevisiae deletion strains, locus YNL067W, strain RPL9B, active compounds read low
[58] = S. cerevisiae deletion strains, locus YNL233W, strain BNI4, active compounds read low
[59] = S. cerevisiae deletion strains, locus YNL250W, strain rad50, active compounds read low
[60] = S. cerevisiae deletion strains, locus YNL271C, strain bni1, active compounds read low
[61] = S. cerevisiae deletion strains, locus YNL298W, strain CLA4, active compounds read low
[62] = S. cerevisiae deletion strains, locus YNL307C, strain MCK1, active compounds read low
[63] = S. cerevisiae deletion strains, locus YNL322C, strain KRE1, active compounds read low
[64] = S. cerevisiae deletion strains, locus YNR052C, strain pop2, active compounds read low
[65] = S. cerevisiae deletion strains, locus YOL012C, strain htz1
[66] = S. cerevisiae deletion strains, locus YOL147C, strain pex11, active compounds read low
[67] = S. cerevisiae deletion strains, locus YOR061W, strain CKA2, active compounds read low
[68] = S. cerevisiae deletion strains, locus YOR069W, strain VPS5, active compounds read low
[69] = S. cerevisiae deletion strains, locus YOR136W, strain idh2, active compounds read low
[70] = S. cerevisiae deletion strains, locus YOR144C, strain elg1, active compounds read low
[71] = S. cerevisiae deletion strains, locus YOR184W, strain ser1, active compounds read low
[72] = S. cerevisiae deletion strains, locus YOR316C, strain cot1, active compounds read low
[73] = S. cerevisiae deletion strains, locus YPR119W, strain clb2, active compounds read low
[74] = S. cerevisiae deletion strains, locus YPR141C, strain kar3, active compounds read low
[75] = S. cerevisiae deletion strains, locus YPR163C, strain tif3, active compounds read low
[76] = S. cerevisiae deletion strains, locus YPR167C, strain met16, active compounds read low
[77] = S. cerevisiae deletion strains, strain wtn01, active compounds read low
[78] = S. cerevisiae strains, strain wild type, active compounds read low

Measured: normalized growth

COC(=O)c1c(C)c2c(c(C)c1OC)OC(=O)c1c(C)c(Cl)c(OC)c(Cl)c1O2
inactive: [1] 0.99 | [2] 1.01 | [3] 1.02 | [4] 1.03 | [5] 1.04 | [6] 1.02 | S. cerevisiae deletion strains, locus YDL134C, strain PPH21, active compounds read low 1.01 | [7] 1.01 | [8] 1.02 | [9] 1 | S. cerevisiae deletion strains, locus YDR150W, strain NUM1, active compounds read low 1.02 | [10] 1.03 | [11] 1.02 | [12] 1.02 | [13] 1.03 | [14] 1.01 | [15] 1.02 | [16] 0.998 | [17] 1.03 | [18] 1.01 | [19] 1.03 | [20] 1.01 | [21] 1.03 | [22] 1.06 | [23] 1.01 | [24] 1.02 | [25] 1.01 | [26] 1.02 | [27] 1.01 | [28] 1.02 | [29] 1.04 | [30] 1.09 | [31] 1.01 | [32] 1.01 | [33] 1.04 | [34] 1.01 | [35] 1.02 | [36] 1.03 | [37] 1.03 | S. cerevisiae deletion strains, locus YKL068W, active compounds read low 1.04 | [41] 1.01 | [42] 1.06 | [43] 1.02 | [44] 1.01 | [45] 1.07 | [46] 1.02 | [47] 1.02 | [48] 1.05 | [49] 1.01 | [50] 1.03 | [51] 1.01 | [52] 1.01 | [53] 1.04 | [54] 1.01 | [55] 1.02 | [56] 1.04 | [57] 1.02 | S. cerevisiae deletion strains, locus YNL128W, strain TEP1, active compounds read low 1.04 | [58] 1.02 | [59] 1.04 | [60] 1.02 | [61] 1.02 | [62] 1.01 | [63] 1.02 | [64] 1.02 | [65] 0.795 | [66] 1.01 | [67] 1.01 | [68] 1.01 | [69] 1.02 | [70] 1.01 | [71] 1.02 | [72] 1.02 | S. cerevisiae deletion strains, locus YPL055C, strain LGE1, active compounds read low 1.04 | [73] 1.01 | [74] 1.02 | [75] 1.01 | [76] 1.02 | [77] 1.01 | [78] 1.02
active: [38] 1.37 [resistant] | [39] 1.23 [resistant] | [40] 1.23 [resistant]

CC(=O)Oc1c(Cl)c(C)c2c(c1Cl)OC(=O)c1c(C)c(Cl)c(OC(C)=O)c(Cl)c1O2
active: S. cerevisiae deletion strains, locus YAL013W, strain DEP1, active compounds read low 0.895 | [1] 0.851 | [3] 0.853 | [8] 0.825 | [9] 0.883 | [10] 0.799 | [13] 0.878 | [16] 0.91 | [18] 0.856 | [19] 0.899 | [22] 0.65 | [23] 0.693 | [38] 0.678 | [39] 1.39 [resistant] | [40] 1.39 [resistant] | [41] 0.682 | [46] 0.847 | [50] 0.756 | [52] 0.853 | [55] 0.886 | [57] 0.846 | S. cerevisiae deletion strains, locus YNL153C, strain GIM3, active compounds read low 0.858 | [61] 0.866 | [62] 0.771 | [64] 0.754 | [66] 0.916 | [70] 0.903 | [71] 0.652 | [75] 0.736 | [77] 0.856
inactive: [2] 1.02 | [4] 0.86 | [5] 0.79 | [6] 0.946 | [7] 1 | [11] 0.946 | [12] 0.932 | [14] 1.02 | [15] 0.992 | [17] 0.985 | [20] 0.926 | [21] 0.912 | [24] 0.922 | [25] 1.01 | [26] 1.01 | [27] 0.925 | [28] 0.966 | [29] 0.965 | [30] 1.03 | [31] 1.02 | [32] 0.934 | [33] 0.802 | [34] 1.04 | [35] 1.01 | [36] 0.913 | [37] 0.921 | [42] 0.715 | [43] 0.967 | [44] 1.01 | [45] 0.642 | [47] 0.922 | [48] 0.828 | [49] 1.01 | [51] 1.02 | [53] 1.02 | [54] 0.985 | [56] 0.613 | [58] 0.934 | [59] 0.98 | [60] 0.993 | [63] 1.02 | S. cerevisiae deletion strains, locus YOL006C, strain TOP1, active compounds read low 0.734 | [65] 1.44 | [67] 0.988 | [68] 0.972 | [69] 0.976 | [72] 1.01 | [73] 1.01 | [74] 1.07 | [76] 0.942 | [78] 0.977
